Data as given in PubChem BioAssay (Tox21).
Records with an inconclusive call do not appear. Where a call stands in place of a potency, no number is given. Active and inactive are the calls of the source. The call rests on the fitted dose curve; in most records, active means well fitted cell-killing curve with a large enough effect in the repeat runs; inconclusive means weak or mixed curves, or effect the other way; inactive means flat fitted curve, though single readings scatter.

experiment: qHTS RealTime-Glo MT Cell Viability Assay in HEK293 cells - 32 hour (AID 1224868); details: RealTime-Glo luminescence; series mostly up to 76.8 µM; further: nearly all actives have a fitted effect of over 50% in size; on activity change, negative = cytotoxic: top concentration of the series differs between compounds
From the text: National Center for Advancing Translational Sciences [NCATS]
NIH Chemical Genomics Center [NCGC]
U.S. Environmental Protection Agency [EPA]
National Institutes of Environmental Health Sciences [NIEHS]
National Toxicology Program [NTP]
U.S. Food and Drug Administration [FDA]
Measure of cell viability is critical in the cell-base assay. Analysis of cell viability is necessary for the characterization of cell responses to cytotoxic drugs and environmental stress. A RealTime-Glo MT Cell Viability Assay to monitor cell viability in real time of continues cell culture during 40 hours of compound treatment was used to screen Tox21 10K library compounds in Hek293 cells. The RealTime-Glo MT Cell Viability Assay is a nonlytic, homogeneous, bioluminescent method to measure cell viability in real time using a simple, plate-based method. The assay involves adding NanoLuc luciferase and a cell-permeant prosubstrate to cells in culture. Viable cells reduce the proprietary prosubstrate to generate a substrate for NanoLuc luciferase. This substrate diffuses from cells into the surrounding culture medium, where it is rapidly used by the NanoLuc Enzyme to produce a luminescent signal. The signal correlates with the number of viable cells, making the assay well suited for cytotoxicity studies.
Tox21 Assay Protocol Summary:
The mixture of Hek293 cell suspension and reagents were dispensed at 600cells/6 ul/well in 1536-well tissue culture treated black solid bottom plates using a Multidrop dispenser. After the assay plates were incubated at a 37 C/5% CO2 incubator for 5 hours, 23 nL of compounds dissolved in DMSO, positive and negative controls was transferred to the assay plate by a pintool work station. The plates were incubated at 37 C for 40 hours. The luminescence intensity were measured at 0h, 8h, 16h, 24h, 32h and 40h time points using ViewLux plate reader during compound treatment.
Potency means the concentration at half of the fitted maximal effect.

Structure (SMILES) | Potency | activity change, negative = cytotoxic
O=C(c1ccc(O)cc1)c1ccc(Cl)cc1 | 25.1 µM (active) | –
O=C(O)c1snc(Cl)c1Cl | inactive | –
CCCCC/C(=C\c1ccccc1)CO | inactive | –
C=C(C)C(=O)OCCOC(=O)CC(C)=O | inactive | –
Cc1nc2ccccc2s1 | inactive | –
Cc1cc(S(=O)(=O)O)ccc1N=Nc1c(O)ccc2ccccc12 | inactive | –
CC(C)(C)CC(C)(C)c1ccc(OCCO)cc1 | 5.46 µM (active) | –
CCCOC(=O)c1ccc(N)cc1 | inactive | –
O=C(CCCCCCC(=O)Nc1ccccc1)NO | 2.39 µM (active) | –
CCC(C)=O | inactive | –
CC(C)C(OC(=O)c1ccccc1)C(C)(C)COC(=O)c1ccccc1 (stereo not given) | inactive | –
Cc1ccc(/C=N/n2c(-c3ccccc3)csc2=S)cc1 | inactive | –
OC/C(Br)=C(\Br)CO | inactive | –
CCc1c2c(nc3ccc(OC(=O)N4CCC(N5CCCCC5)CC4)cc13)-c1cc3c(c(=O)n1C2)COC(=O)[C@]3(O)CC | 2.68 µM (active) | –
C=CC(C)(C)CC(=O)OC | 1.38 µM (active) | –
Cc1occc1C(=O)Nc1ccc(C(=O)N2CCC(F)(F)/C(=C\C(=O)N3CCC(N4CCCCC4)CC3)c3ccccc32)cc1 | 10.8 µM (active) | –
CCCCC(CC)CNCC(CC)CCCC (stereo not given) | inactive | –
CCCCC(CC)COC(=O)COc1ccc(Cl)cc1C (stereo not given) | inactive | –
CCCCCCCCCOC(C)=O | inactive | –
O=[N+]([O-])c1cccc(S(=O)(=O)NCCNS(=O)(=O)c2cccc([N+](=O)[O-])c2)c1 | inactive | –

Structure (SMILES) | Potency | activity change, negative = cytotoxic
CCCC(=O)O[C@]1(C(=O)COC(=O)CC)CC[C@H]2[C@@H]3CCC4=CC(=O)CC[C@]4(C)[C@H]3[C@@H](O)C[C@@]21C | – | -2.43% [at 15.8 µM] (inactive)
C/C=C(\C)C(=O)OCCC(C)CCC=C(C)C (stereo not given) | inactive | –
O=C(O)Cc1ccc(-c2ccccc2)cc1 | inactive | –
CC(C)c1nnc2ccc(-c3ocnc3-c3cc(F)ccc3F)cn12 | 21.9 µM (active) | –
CCCCCCOC(=O)CCCCCCCC(=O)OCCCCCC | inactive | –
CCC(=O)OC/C=C/c1ccccc1 | inactive | –
O=C(CCCN1CCN(c2ccc(F)cc2)CC1)NC1c2ccccc2CSc2ccccc21 (stereo not given) | 19 µM (active) | –
CN1Cc2cc(C(=O)N3CCC(C4CCNCC4)CC3)ccc2N[C@@H](CC(=O)O)C1=O | inactive | –
CN1CCN(c2c(F)cc3c(=O)c(C(=O)O)cn4c3c2OCN4C)CC1 | – | 1.18% [at 15.8 µM] (inactive)
CCC(=O)Oc1ccc(/C(CC)=C(\CC)c2ccc(OC(=O)CC)cc2)cc1 | 17.4 µM (active) | –
CO[Si](C)(OC)OC | inactive | –
Cc1ccnc2ccccc12 | inactive | –
CC1=C(/C=C/C(C)=C\C=C\C(C)=C\C(=O)O)C(C)(C)CCC1 | inactive | –
CCN(Cc1cccc(S(=O)(=O)O)c1)c1ccc(C(=C2C=CC(=[N+](CC)Cc3cccc(S(=O)(=O)[O-])c3)C=C2)c2ccccc2)cc1 | inactive | –
CCOC(=O)/C=C/C(=O)O | inactive | –
C[Si]1(C)O[Si](C)(C)O[Si](C)(C)O1 | inactive | –
COc1ccccc1N=Nc1c(S(=O)(=O)O)cc2cc(S(=O)(=O)O)cc(NC(C)=O)c2c1O | inactive | –
CC(C)CCCCCOC(=O)CCCCC(=O)OCCCCCC(C)C | inactive | –
CCCCCCCCCCCCCCCCBr | – | 4.73% [at 15.8 µM] (inactive)
C[C@]12CCC(=O)C=C1C=C[C@@H]1[C@@H]2CC[C@@]2(C)[C@H]1CC[C@@]21CCC(=O)O1 | inactive | –
